From PubChem BioAssay (NCATS)
Records with an inconclusive call do not appear. Active and inactive are the calls of the source. Calls come from the whole dose curve; as a rule, active = well fitted curve in the direction sought with a large enough effect; inconclusive = small, poorly fitted or top-dose-only effect, or another doubt; inactive = no such curve, though single readings can be large; an effect the other way counts as inactive or inconclusive.

Key:
[1] = Quantitative High-Throughput drug screen in 47 multiple myeloma cell lines against the NCATS MIPE library collection: KMS26_JCRB cell viability assay (AID 1918975); note: nearly all actives have a fitted effect of over 45% in size
Procedure, shortened: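 Steps: seed 500 cells per well; pin-transfer MIPE 4.0 library; incubate 48 h at 37C, 5% CO2, humidified; add CellTiter-Glo, 5 min room temperature; read luminescence.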

[2] = Quantitative High-Throughput drug screen in 47 multiple myeloma cell lines against the NCATS MIPE library collection: MMM1_PLB cell viability assay (AID 1918976); note: nearly all actives have a fitted effect of over 35% in size
Procedure, shortened: (§1)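 MIPE 4.0 approved/investigational drugs; 500 cells/well; 48 h 37 °C humidified 5% CO2; CTG luminescence readout; DMSO = 100%, media = 0% viability.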

[3] = Quantitative High-Throughput drug screen in 47 multiple myeloma cell lines against the NCATS MIPE library collection: MOLP8_DSMZ cell viability assay (AID 1918977); note: nearly all actives have a fitted effect of over 45% in size
Procedure, shortened: as §1

[4] = Quantitative High-Throughput drug screen in 47 multiple myeloma cell lines against the NCATS MIPE library collection: OCIMY1_PLB cell viability assay (AID 1918979); note: nearly all actives have a fitted effect of over 35% in size
Procedure, shortened: as §1

[5] = Quantitative High-Throughput drug screen in 47 multiple myeloma cell lines against the NCATS MIPE library collection: MM1S_ATCC cell viability assay (AID 1918980); note: nearly all actives have a fitted effect of over 45% in size
Procedure, shortened: as §1

[6] = Quantitative High-Throughput drug screen in 47 multiple myeloma cell lines against the NCATS MIPE library collection: MM1R_ATCC cell viability assay (AID 1918981); note: nearly all actives have a fitted effect of over 35% in size
Procedure, shortened: as §1

[7] = Quantitative High-Throughput drug screen in 47 multiple myeloma cell lines against the NCATS MIPE library collection: KMS28PE_JCRB cell viability assay (AID 1918983); note: nearly all actives have a fitted effect of over 35% in size
Procedure, shortened: as §1

[8] = Quantitative High-Throughput drug screen in 47 multiple myeloma cell lines against the NCATS MIPE library collection: L363_DSMZ cell viability assay (AID 1918984); note: nearly all actives have a fitted effect of over 40% in size
Procedure, shortened: as §1

[9] = Quantitative High-Throughput drug screen in 47 multiple myeloma cell lines against the NCATS MIPE library collection: LP1_DSMZ cell viability assay (AID 1918982); note: nearly all actives have a fitted effect of over 35% in size
Procedure, shortened: as §1

[10] = Quantitative High-Throughput drug screen in 47 multiple myeloma cell lines against the NCATS MIPE library collection: NCIH929_DSMZ cell viability assay (AID 1918978); note: nearly all actives have a fitted effect of over 35% in size
Procedure, shortened: as §1

Measured: Potency
Potency is the fitted concentration of half-maximal effect.

COc1cc2ncnc(Nc3ccc(F)c(Cl)c3)c2cc1NC(=O)C=CCN1CCCCC1
active: [1] 18.7 µM | [2] 18.7 µM | [3] 18.7 µM | [4] 26.4 µM | [5] 13.2 µM | [6] 16.6 µM | [7] 23.5 µM | [8] 2.35 µM

CC1=C(CO)C(=O)O[C@@H]([C@@H](C)[C@H]2CC[C@H]3[C@@H]4C[C@H]5O[C@]56[C@@H](O)C=CC(=O)[C@]6(C)[C@@H]4CC[C@]23C)C1
active: [1] 0.235 µM | [2] 0.833 µM | [3] 0.132 µM | [4] 0.118 µM | [5] 0.148 µM | [6] 0.132 µM | [9] 0.187 µM | [7] 0.264 µM

Cn1c(=O)n(-c2ccc(C(C)(C)C#N)cc2)c2c3cc(-c4cnc5ccccc5c4)ccc3ncc21
active: [1] 0.209 µM | [2] 0.209 µM | [3] 0.0166 µM | [4] 0.0662 µM | [5] 0.296 µM

COc1cc(-c2nn(C3CCC(N4CCN(C(C)=O)CC4)CC3)c3ncnc(N)c23)ccc1NC(=O)c1cc2ccccc2n1C (centres undefined)
active: [1] 14.8 µM | [2] 16.6 µM | [3] 10.5 µM | [4] 7.43 µM | [5] 5.9 µM | [6] 5.9 µM | [7] 14.8 µM

CNC(=O)c1ccccc1Nc1nc(Nc2ccc(N3CCOCC3)cc2OC)ncc1Cl
active: [1] 0.418 µM | [2] 0.526 µM | [3] 14.8 µM | [10] 0.166 µM | [5] 0.662 µM | [7] 0.935 µM | [8] 0.132 µM

CC[C@@H]1C(=O)N(C)c2cnc(Nc3ccc(C(=O)NC4CCC(N5CCN(CC6CC6)CC5)CC4)cc3OC)nc2N1C(C)C (some centres undefined)
active: [1] 5.26 µM | [2] 7.43 µM | [3] 3.72 µM | [10] 1.32 µM | [5] 1.32 µM | [6] 1.87 µM | [7] 0.209 µM | [8] 0.0148 µM

CC(=O)Nc1sc2c(c1-c1nc3ccccc3s1)CNC2
active: [1] 16.6 µM | [2] 14.8 µM | [3] 5.9 µM | [5] 14.8 µM | [6] 18.7 µM | [9] 18.7 µM | [7] 20.9 µM

Cc1cc(Nc2cc(N3CCN(C)CC3)nc(Sc3ccc(NC(=O)C4CC4)cc3)n2)n[nH]1
active: [1] 14.8 µM | [2] 10.5 µM | [3] 5.9 µM | [5] 13.2 µM | [6] 16.6 µM

COc1cccc2c(NCc3ccccc3)nc(-n3c(N)nc4ccccc43)nc12
active: [1] 4.69 µM | [2] 5.9 µM | [3] 3.32 µM | [4] 7.43 µM | [5] 5.26 µM | [6] 5.9 µM | [9] 9.35 µM | [7] 8.33 µM | [8] 1.32 µM

Fc1cc(-c2cccc3ncc(-c4cnn(C5CCNCC5)c4)nc23)cc(F)c1CN1CCOCC1
active: [1] 26.4 µM | [2] 23.5 µM | [3] 18.7 µM | [10] 8.33 µM | [5] 20.9 µM | [6] 20.9 µM | [7] 23.5 µM | [8] 6.62 µM

CN[C@H]1CCc2cc(OC)c(OC)c(OC)c2-c2ccc(OC)c(=O)cc21
active: [1] 0.0148 µM | [2] 0.0105 µM | [3] 0.0235 µM | [10] 0.0235 µM | [6] 0.0066 µM | [9] 0.0015 µM | [7] 0.0019 µM

CN1CCN(c2ccc3nc(-c4c(N)c5c(F)cccc5[nH]c4=O)[nH]c3c2)CC1
active: [1] 29.6 µM | [2] 20.9 µM | [3] 5.9 µM | [10] 2.35 µM | [5] 16.6 µM | [7] 26.4 µM | [8] 2.96 µM

CCn1cc(-c2ccnc3[nH]c(-c4cccc(CN(C)C)c4)cc23)c(-c2ccc(NC(=O)N(C)C)cc2)n1
active: [1] 18.7 µM | [2] 14.8 µM | [3] 8.33 µM | [10] 3.32 µM | [5] 5.26 µM | [7] 11.8 µM | [8] 2.09 µM

COC(=O)c1ccc2c(C(=Nc3ccc(N(C)C(=O)CN4CCN(C)CC4)cc3)c3ccccc3)c(O)[nH]c2c1
active: [1] 2.64 µM | [2] 7.43 µM | [3] 9.35 µM | [4] 10.5 µM | [5] 1.18 µM | [6] 14.8 µM

COc1cc2c(Oc3ccc(-c4cnc(Nc5ccc(F)cc5)n(C)c4=O)cc3F)ccnc2cc1OCCCN1CCOCC1
active: [1] 18.7 µM | [2] 4.69 µM | [3] 18.7 µM | [10] 2.64 µM | [5] 9.35 µM | [6] 3.72 µM | [9] 11.8 µM | [8] 0.833 µM

C=C1C(=CC=C2CCC[C@]3(C)[C@@H]([C@H](C)C=C[C@H](C)C(C)C)CC[C@@H]23)C[C@@H](O)C[C@@H]1O
active: [1] 2.35 µM | [2] 5.9 µM | [3] 7.43 µM | [10] 0.935 µM | [5] 0.0833 µM | [6] 1.66 µM | [7] 13.2 µM | [8] 0.264 µM

COc1ccc(F)c(F)c1C(=O)c1cnc(NC2CCN(S(C)(=O)=O)CC2)nc1N
active: [1] 2.64 µM | [2] 2.64 µM | [3] 1.32 µM | [10] 1.87 µM | [5] 1.66 µM | [6] 2.09 µM | [9] 2.96 µM | [7] 2.35 µM | [8] 1.32 µM
